Measurements reported in ChEMBL document CHEMBL4513141, “CO-ADD screening of NIH (USA) - Clinical Collection” (2021).
Results with a measured potency or affinity are listed apart.

Key:
[1] = test system: Staphylococcus aureus; conditions: Concentration 20 uM; ASSAY_TEST Inhibition of Bacterial Growth; detection method Absorption (OD600); MEDIA CAMHB; plate type 384well; NBS; CORNING #3640; time 18 hr
[2] = test system: Escherichia coli; conditions: Concentration 20 uM; ASSAY_TEST Inhibition of Bacterial Growth; detection method Absorption (OD600); MEDIA CAMHB; plate type 384well; NBS; CORNING #3640; time 18 hr

SMILES	Inhibition [1]	Inhibition [2]
CN1C(=O)CN=C(c2ccccc2)c2cc([N+](=O)[O-])ccc21 [NIMETAZEPAM]	10.78%	1.04%
CN(C)C(=O)C(CCN1CCC(O)(c2ccc(Cl)cc2)CC1)(c1ccccc1)c1ccccc1.Cl [LOPERAMIDE HYDROCHLORIDE]	6.46%	2.77%
Oc1ncnc2[nH]ncc12 [ALLOPURINOL]	15.53%	6.23%
O=C(O[C@@H]1Cc2c(O)cc(O)cc2O[C@@H]1c1cc(O)c(O)c(O)c1)c1cc(O)c(O)c(O)c1 [EPIGALOCATECHIN GALLATE]	13.39%	5.85%
C[C@]12CCC(=O)C=C1CC[C@@H]1[C@@H]2CC[C@@]2(C)[C@H]1CC[C@]2(C)O [METHYLTESTOSTERONE]	7.28%	3.56%
CNCC(O)c1ccc(O)cc1 (configuration not stated) [OXEDRINE]	-16.09%	6.6%
CC(O)(CS(=O)(=O)c1ccc(F)cc1)C(=O)Nc1ccc(C#N)c(C(F)(F)F)c1 (configuration not stated) [BICALUTAMIDE]	-1.51%	6.59%
C[C@H](CCC(=O)O)[C@H]1CC[C@H]2[C@@H]3[C@@H](O)C[C@@H]4C[C@H](O)CC[C@]4(C)[C@H]3CC[C@]12C [URSODIOL]	5.15%	2.26%
Cl.c1ccc2c(CC3=NCCN3)cccc2c1 [NAPHAZOLINE HYDROCHLORIDE]	21.19%	2.28%
CC[N+](C)(C)c1cccc(O)c1.[Cl-] [EDROPHONIUM CHLORIDE]	15.74%	2.93%
CC(C(=O)O)c1ccc(-c2ccccc2)c(F)c1 (configuration not stated) [FLURBIPROFEN]	10.54%	-5.67%
COC(=O)C[C@](O)(CCCC(C)(C)O)C(=O)O[C@@H]1C(OC)=C[C@]23CCCN2CCc2cc4c(cc2[C@H]13)OCO4 [OMACETAXINE MEPESUCCINATE]	10.39%	7.87%
NCCc1ccccn1	1.79%	8.78%
C[N+]1(C)CCN(c2ccccc2)CC1.[I-] [DIMETHYLPHENYLPIPERAZINIUM IODIDE]	11.69%	3.59%
Br.COc1ccc2c(c1)[C@]13CCCC[C@@H]1[C@H](C2)N(C)CC3.O [DEXTROMETHORPHAN HYDROBROMIDE]	17.11%	4.79%
CC(=O)[C@H]1CC[C@H]2[C@@H]3CCC4=CC(=O)CC[C@]4(C)[C@H]3CC[C@]12C [PROGESTERONE]	12.63%	3.02%

SMILES	Inhibition [1]	Inhibition [2]
CCCN1C[C@H](CSC)C[C@@H]2c3cccc4[nH]cc(c34)C[C@H]21.CS(=O)(=O)O [PERGOLIDE MESYLATE]	12.62%	4.25%
CN(C)CCOc1ccc(/C(=C(/CCCl)c2ccccc2)c2ccccc2)cc1.O=C(O)CC(O)(CC(=O)O)C(=O)O [TOREMIFENE CITRATE]	24.11%	-1.37%
Cc1cc(NS(=O)(=O)c2ccc(N)cc2)no1 [SULFAMETHOXAZOLE]	-14.52%	28.59%
C=C(C)CN1CC[C@]23c4c5ccc(O)c4O[C@H]2c2[nH]c4ccccc4c2C[C@@]3(O)C1C5.Cl.O	1.35%	1.94%
CCOC(=O)C1=C(COCCN)NC(C)=C(C(=O)OC)C1c1ccccc1Cl (configuration not stated) [AMLODIPINE]	-19.31%	5.81%
Cc1ccc(-c2nc3ccc(C)cn3c2CC(=O)N(C)C)cc1.Cc1ccc(-c2nc3ccc(C)cn3c2CC(=O)N(C)C)cc1.O=C(O)C(O)C(O)C(=O)O [ZOLPIDEM TARTRATE]	4.54%	-2.63%
CC(C)C(=O)Nc1ccc([N+](=O)[O-])c(C(F)(F)F)c1 [FLUTAMIDE]	10.52%	4.1%
CCN(C(C)=O)c1cccc(-c2ccnc3c(C#N)cnn23)c1 [ZALEPLON]	2.73%	4.96%
O=C1Nc2ccc(Cl)cc2C(c2ccccc2Cl)=NC1O (configuration not stated) [LORAZEPAM]	-3.94%	2.56%
CN[C@@H]1C[C@@H](c2ccc(Cl)c(Cl)c2)c2ccccc21.Cl [INDATRALINE HYDROCHLORIDE]	-18.12%	7.7%
CS(=O)(=O)O.O=C(O[C@@H]1C[C@@H]2C[C@H]3C[C@H](C1)N2CC3=O)c1c[nH]c2ccccc12	5.34%	6.66%
Cc1ncc2n1-c1ccc(Cl)cc1C(c1ccccc1F)=NC2.Cl [MIDAZOLAM HYDROCHLORIDE]	-27.39%	7.58%
Cc1c(OCC(F)(F)F)ccnc1C[S+]([O-])c1nc2ccccc2[nH]1 (configuration not stated) [LANSOPRAZOLE]	16.66%	-0.87%
CN1CCN(C(=O)O[C@H]2c3nccnc3C(=O)N2c2ccc(Cl)cn2)CC1 [ESZOPICLONE]	-7.93%	-0.26%
NS(=O)(=O)c1cc(C2(O)NC(=O)c3ccccc32)ccc1Cl (configuration not stated) [CHLORTHALIDONE]	15.62%	-0.28%
